AmpC inh no detg = AmpC beta-lactamase inhibition without detergent; P00811; AmpC nitrocefin hydrolysis, absorbance 480 nm, 0.0001% Triton; Potency, µM (titrated, usually from 57.1 µM), usual class: inhibitors; 330,000 compounds, 0.52% hits; note: nearly all actives have a fitted effect of over 20% in size
Target sequence (P00811 whole entry, looked up): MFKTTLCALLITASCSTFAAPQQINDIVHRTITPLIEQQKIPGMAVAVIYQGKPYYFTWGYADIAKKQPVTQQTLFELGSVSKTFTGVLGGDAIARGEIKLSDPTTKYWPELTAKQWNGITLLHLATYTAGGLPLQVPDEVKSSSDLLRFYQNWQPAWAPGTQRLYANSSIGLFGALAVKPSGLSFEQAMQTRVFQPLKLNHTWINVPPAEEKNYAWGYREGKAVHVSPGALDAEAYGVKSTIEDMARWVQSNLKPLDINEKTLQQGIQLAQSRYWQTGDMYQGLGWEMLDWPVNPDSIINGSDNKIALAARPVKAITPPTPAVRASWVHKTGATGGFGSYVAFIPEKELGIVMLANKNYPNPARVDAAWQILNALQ
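20 mM phosphate pH 7.0 + 0.01% (detergent screen) or 0.0001% Triton X-100; 5.3 nM AmpC reagent; cpd preinc 15 min RT; nitrocefin (800 uM stock) to start; A480 q20 s × 4 min; Activity was normalised to no-enzyme and no-compound control wells.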
NS1 inh = blocks influenza NS1 protein function; Potency, µM (highest dose often 46.1 µM); 270,000 compounds, 0.4% hits; calls by dose curve; note: actives are rising curves; nearly all actives have a fitted effect of over 50% in size
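OD600 was taken as the measure of yeast growth restored by compound in an NS1-expressing S. cerevisiae strain. Cells had been washed out of glucose medium and diluted 1:100 into galactose -URA medium, pH 6.0.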
SARS PLpro yeast-1 = blocks SARS-CoV papain-like protease in a yeast assay. S. cerevisiae expressing SARS-CoV PLpro, growth rescue. 330,000 compounds, 0.19% hits. AID 485353. Potency, µM (series often up to 32.9 µM), most hits filed as activators; calls by dose curve; note: nearly all actives have a fitted effect of over 55% in size
AmpC detergent = AmpC beta-lactamase inhibition with detergent present; AmpC hydrolysis of nitrocefin, absorbance 480 nm, 0.01% Triton; Potency, µM (doses to about 114 µM), actives largely listed as inhibitors; 370,000 compounds, 0.041% hits; note: nearly all actives have a fitted effect of over 25% in size
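20 mM phosphate pH 7.0 + 0.01% (detergent screen) or 0.0001% Triton X-100; 5.3 nM AmpC reagent; cpd preinc 15 min RT; nitrocefin (800 uM stock) to start; A480 q20 s × 4 min; Activity was normalised to no-enzyme and no-compound control wells.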
AMA1-RON2 inh = inhibitors of Plasmodium falciparum AMA1-RON2 interaction; AlphaScreen AMA1-biotinylated RON2 peptide binding; Potency, µM (doses to about 58.2 µM), most hits filed as inhibitors; 360,000 compounds, 0.2% hits; AID 720542; note: nearly all actives have a fitted effect of over 45% in size
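AMA1 (3D7) with his tag at 25 nM final met compounds first, then biotinylated RON2 peptide at 25 nM; detection used donor plus acceptor beads, 10 µg/mL apiece, read by AlphaScreen after 30 min at room temperature.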
SARS PLpro yeast-2 = Inhibits SARS-CoV PLP in yeast, hit validation | shares compounds with SARS PLpro yeast-1 | yeast expressing SARS-CoV PLpro, growth phenotype rescue | calls only | 1,000 compounds, 19% hits; call rule not given here
Numbers stand for hits; 0 = inactive; ? = inconclusive; - = no result given; + = active, no number; [ ] = dose if it differs, or a comment. Compounds with a hit are over-represented: about 0.99% of the library has one in this group of screens. Unless noted, calls come from the whole dose curve; as a rule, active = well fitted curve in the direction sought with a large enough effect; inconclusive = small, poorly fitted or top-dose-only effect, or another doubt; inactive = no such curve, though single readings can be large; an effect the other way counts as inactive or inconclusive.

SMILES	AmpC inh no detg	NS1 inh	SARS PLpro yeast-1	AmpC detergent	AMA1-RON2 inh	SARS PLpro yeast-2
Cc1ccc2oc(-c3ccc(C)c(NC(=O)c4ccc(N5CCC(C)CC5)c([N+](=O)[O-])c4)c3)nc2c1	-	-	-	0	-	-
COc1ccc(C(=O)N/N=C/c2sc3ccccc3c2O)cc1	0	0	2.82µM	0	0	0
COc1ccc2c(CNCCc3cccs3)c(C(=O)O)n(Cc3ccccc3C)c2c1	-	-	-	0	-	-
CC(C)NC(=O)CN1C(=O)NC(CCc2ccccc2)C1=O (stereo not given)	0	0	3.5µM	?	0	0
CC(C)(C)c1ccc(C(=O)NCC(=O)N/N=C/c2ccccc2OCC(=O)O)cc1	0	0	0	0	0	-
CC(=O)c1ccc(N(C)C)cc1	0	0	2.8µM	0	0	0
Cn1c(=O)cc(SCC(=O)N2CCN(c3ccc(F)cc3)CC2)c2ccc(Cl)cc21	-	-	-	0	-	-
O=C(CSc1nc(-c2ccco2)cc(C(F)(F)F)n1)Nc1ccccc1C(F)(F)F	0	0	?	0	0	0
O=C(COC(=O)c1ccc2ncsc2c1)Nc1ncc(Cl)cc1Cl	0	0	22.4µM	0	0[11.6 µM]	0
Cc1cc(C)n2nc(CNC(=O)c3cccc(N(C)C)c3)nc2n1	-	-	-	0	-	-
COc1ccc(CC(=O)Nc2ccc(-c3nc4ccccc4s3)cc2Cl)cc1OC	-	-	-	0	-	-
COc1ccc(C(=O)CC(=O)C(=O)NCCc2cccc(C)c2)cc1	0	0	20µM	0	0	+
Nc1ccc(-c2ccc(Nc3cc(S(=O)(=O)O)c(N)c4c3C(=O)c3ccccc3C4=O)cc2)c(S(=O)(=O)O)c1	-	0	-	-	-	-
Cc1ccc(C2CC2C(=O)NNC(=S)Nc2cccc(C)c2)cc1 (stereo not given)	0	0	10µM	0	0	0
O=C(N/N=C/c1cc([N+](=O)[O-])ccc1O)c1cc(-c2ccccc2)nc2ccccc12	0	0	-	0	0	+
COC(=O)c1ccccc1NC(=O)Cn1nc2n(C)c3ccccc3n2c(=O)c1=O	0	0	0	?	-	-
Cn1c2ccccc2c2cc(/C=N/NC(=O)c3cc(O)ccc3O)ccc21	0	0	0	0	0	-
COCCCN(C(=S)NC(=O)C(C)(C)C)c1c(N)n(Cc2ccccc2)c(=O)[nH]c1=O	0	0	0	0	0	-
Cc1cscn1	0	-	?	0	0	0
O=C(Nc1ccccc1)NC1CCCc2ccccc21 (stereo not given)	0	0	0	0	0	-
CNC(=O)COc1ccc(S(=O)(=O)Nc2ccc(OC)cc2)cc1	0	0	0	0	0	-
Cc1ccccc1C(=O)Nc1cccc(C(=O)N/N=C/c2cc(Cl)cc([N+](=O)[O-])c2O)c1	?	-	7.9µM	0	?	?
O=C(CN1CCOCC1)NN=Cc1ccc([N+](=O)[O-])o1	-	-	-	-	0	-
NNC(=O)/C(=N/Nc1ccccc1)S(=O)(=O)c1ccc(Cl)cc1	39.8µM	?	?	?	0[2.32 µM]	0
Cc1cc([N+](=O)[O-])nn1Cc1ccc(C(=O)N/N=C/c2ccc(O)cc2O)cc1	0	0	3.2µM	?	0	?
SMILES	AmpC inh no detg	NS1 inh	SARS PLpro yeast-1	AmpC detergent	AMA1-RON2 inh	SARS PLpro yeast-2
CCOc1ccc2nc(N3CCCC(C(=O)Nc4ccc(OC)c(Cl)c4)C3)sc2c1 (stereo not given)	-	-	-	0	-	-
Oc1ccc(/C=N/Nc2ncc(Br)cn2)c(O)c1	0	0	?	0	0[11.6 µM]	0
O=C(NCCc1ccc(F)cc1)C(=O)NCC(c1cccs1)S(=O)(=O)c1ccccc1 (stereo not given)	-	-	-	0	-	-
O=C(CCn1cnc(-c2ccccc2)c1-c1ccccc1)N/N=C/c1ccccc1O	0	0	10µM	0	0	0
Cc1ccc(C)c2c1c1ccccc1n2C	0	0	0	0	0	-
O=C(CCl)Nc1cccc2ncccc12	0	0	11µM	0	0	+
Cc1cc(C(=O)N/N=C/c2cc(N=Nc3ccccc3)ccc2O)n[nH]1	0	0	7.94µM	0	0	0
COc1ccc(-c2cn(CCC(=O)O)c(-c3ccc(Cl)nc3)n2)cc1	0	-	?	0	0	0
Cc1ccc2[nH]cc(C(=O)CCl)c2c1	0	0	-	0	0	0
CCN1C/C(=C/c2cccs2)c2nc3ccccc3c(C(=O)O)c2C1	0	0	0	?	0	-
CCOC(=O)C1CCC(CN(Cc2ccc(OC)cc2)S(=O)(=O)c2ccc(F)c(C(=O)Nc3c(C)cccc3C)c2)CC1 (stereo not given)	-	-	-	0	-	-

Compound activity (PubChem)
